DT40 TDP1 CPT – qHTS for Inhibitors of human tyrosyl-DNA phosphodiesterase 1 (TDP1): qHTS in cells in presence of CPT. actives 12% (n = 420,000). chicken DT40 Tdp1-/-;hTDP1 cells + 20 nM CPT, ATP luminescence, 48 h. AID 686979, 2013. Potency, µM (top dose mostly 46.2 µM), actives largely listed as inhibitors; also: nearly all actives have a fitted effect of over 55% in size
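Chicken DT40 Tdp1-/- cells stably complemented with human TDP1 were seeded at 400 cells/well in medium containing 20 nM camptothecin, exposed to pin-transferred compounds, and grown at 37 °C for at least 48 hr. Viability was read as ATP luminescence.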
TGFb inhibitor – qHTS for Inhibitors of TGF-b; HepG2 CAGA-GFP TGF-b/SMAD3 reporter, GFP fluorescence, 18 h; TGF-beta stimulated, 500 pg/mL final; Potency, µM (series often up to 46.1 µM), hits mostly inhibitors; actives 1.2% (n = 410,000); AID 588855, 2011; also: nearly all actives have a fitted effect of over 65% in size
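First, reporter cells (HEPG2 CAGA-GFP) rested 2 h at 37 degrees C. Next, compounds were pinned in and TGF-beta added to 500 pg/mL final. After 18 h, GFP was imaged per cell and summed per well.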
HT1080 IDH1KD tx – qHTS for induction of synthetic lethality in tumor cells producing 2HG: qHTS for the HT-1080-IDH1KD cell line | HT-1080 IDH1 knockdown viability, ATP luminescence, 48 h | Potency, µM (titrated, usually from 46.1 µM), actives largely listed as cytotoxic | actives 2% (n = 360,000)
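After a 2 h attachment period, IDH1KD HT-1080 cells took pin-transferred compound for 48 h at 37 °C; ATP-based luminescence after 10 min room-temperature reagent incubation reported viability.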
TDP1 cell noCPT – qHTS for Inhibitors of human tyrosyl-DNA phosphodiesterase 1 (TDP1): qHTS in cells in absence of CPT; DT40 Tdp1-/- hTDP1 cells, no CPT, ATP luminescence, 48 h; Potency, µM (series often up to 46.2 µM), actives largely listed as inhibitors; actives 15% (n = 420,000); also: nearly all actives have a fitted effect of over 55% in size
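Readout: luminescence from CellTiter-Glo after 30 min in the dark at RT. Cells: DT40 Tdp1-/- with stable hTDP1, 400/well. Exposure: compounds alone, ≥48 hr, 37 °C.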
HT1080NT lethal – qHTS for induction of synthetic lethality in tumor cells producing 2HG: qHTS for the HT-1080-NT fibrosarcoma cell line; HT-1080-NT fibrosarcoma viability, CellTiter-Glo ATP luminescence, 48 h; Potency, µM (doses to about 46.1 µM), hits mostly cytotoxic; actives 1.6% (n = 360,000); AID 686970, 2013;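 also: NT is the 2HG producing partner of a matched IDH1 knockdown line; nearly all actives have a fitted effect of over 55% in size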
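HT-1080-NT; 750 cells/well; 5% FBS RPMI; 48 h compound, 37 degrees C; CellTiter-Glo luminescence; curve fitting and curve-class assignment.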
HepG2 tox – qHTS for Inhibitors of TGF-b: Cytotox Counterscreen | HepG2 CAGA-GFP viability, ATP luminescence, 18 h | Potency, µM (series often up to 46.1 µM), usual class: cytotoxic | actives 0.76% (n = 410,000) | AID 588856, 2011
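CellTiter-Glo luminescence gave cytotoxicity after 18 hours at 37 degrees C. The cells were HepG2 CAGA-GFP in 1% FBS DMEM, stimulated with 500 pg/mL TGF-beta after compound addition. %Activity was normalised to no-cell wells (complete cell-killing) and DMSO (no toxicity), and curves were fitted and classified.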
Numbers stand for hits; . = inactive; ? = inconclusive; / = no result shown. Rows were chosen to be rich in hits. Some 17% of all compounds tested hit in one or more screens of this group. Calls follow the shape of the dose curve; as a rule, active = well fitted curve in the direction sought with a large enough effect; inconclusive = small, poorly fitted or top-dose-only effect, or another doubt; inactive = no such curve, though single readings can be large; an effect the other way counts as inactive or inconclusive.

SMILES	DT40 TDP1 CPT	TGFb inhibitor	HT1080 IDH1KD tx	TDP1 cell noCPT	HT1080NT lethal	HepG2 tox
CCOCCCNC(=O)c1cn(C)c2ccc(S(=O)(=O)N3CCCCC3)cc2c1=O	.	.	.	.	.	.
O=C1CCCN1c1ccc(S(=O)(=O)NCc2ccc(F)cc2)cc1	20.6µM	.	.	?	.	.
CC1=NN(c2cccc(F)c2)C(=O)/C1=C/c1ccc(N(C)C)cc1	.	.	.	.	.	.
Cc1ccc(NC(=O)CSc2nc(-c3ccco3)cc(C(F)(F)F)n2)cc1	2.1µM	.	/	3.3µM	/	.
CCOc1ccc(OCCCC(=O)Nc2cc(Cl)ccc2-n2cncn2)cc1	.	.	.	.	.	.
O=C(c1cc(COc2cccc(C(F)(F)F)c2)on1)N1CCC(Oc2cccnc2)CC1	15µM	?	.	12µM	.	.
Cc1cccc(N=c2oc3cc(O)ccc3cc2C(N)=O)c1	?	?	?	15µM	?	.
NS(=O)(=O)c1ccc(S(=O)(=O)N2CCCC(c3ccccc3)C2)cc1 (stereo unspecified)	?	.	.	23.1µM	.	.
CSc1ccccc1NC(=O)C1=CC(c2cccs2)=NS(=O)(=O)N1C	.	.	.	.	.	.
CCC(=O)Nc1c(C#N)c2nc3ccccc3nc2n1-c1ccc(C)cc1	.	.	.	.	.	.
COc1ccc(-n2ccn(Cc3ccc(C)cc3)c(=O)c2=O)cc1OC	.	.	/	.	/	.
Cc1cc(-c2ccccc2)nnc1NCCN1CCOCC1	.	.	.	.	.	.
Cc1cccc(C)c1OCC(=O)Nc1cccc(-c2nnc(-c3ccccc3)o2)c1	18µM	.	.	16µM	.	.
O=C(Nc1ccc(Oc2ccc(NC(=O)Nc3ccc([N+](=O)[O-])cc3)cc2)cc1)Nc1ccc([N+](=O)[O-])cc1	2.3µM	?	?	2.1µM	?	.
Cn1cnc(S(=O)(=O)N2CCCCC2c2cc(C(=O)Nc3cccc4c3CCCC4)no2)c1 (stereo unspecified)	21µM	.	.	13µM	.	.
CN(C)C(=O)CCc1ccc2c3c([nH]c2c1)[C@]1(C)[C@@H](C(=O)N2CCOCC2)C[C@H](CC(=O)NC(C)(C)C)C(=O)N1CC3	.	.	.	.	.	.
COc1ccc(C(=O)N/C(=C\c2cn(S(=O)(=O)N(C)C)c3ccccc23)C(=O)NCCN2CCOCC2)cc1OC	.	.	.	.	.	.
CC(=O)Nc1ccc2c(c1)C(=O)c1cccc(C(=O)O)c1-2	.	?	.	.	.	.
NNC(=O)c1cccc(S(=O)(=O)Nc2cccc(C(F)(F)F)c2)c1	.	.	.	.	.	.
COc1ccc(CCNC(=O)C2CCN(S(=O)(=O)c3ccc(F)cc3)CC2)cc1	.	.	.	.	.	.
Cc1c(C(=O)N(Cc2ccc(F)cc2)C2CCS(=O)(=O)C2)oc2ccccc12 (stereo unspecified)	?	.	.	.	.	.
Cc1ccc(/C=N/n2c(C3CCCCC3)n[nH]c2=S)cc1	.	.	.	?	.	.
CC(C)(C)OC(=O)C[C@H]1C/C=C\C[C@@H](CC(=O)N(CCO)Cc2ccccc2)C(=O)N[C@H](Cc2c[nH]c3ccccc23)COC1=O	?	.	.	18.4µM	.	.
Nc1cc(Nc2ccccc2)ccn1	.	.	.	?	.	.
CC1(c2ccc(OC(F)F)cc2)NC(=O)N(CC(=O)Nc2cccnc2Cl)C1=O (stereo unspecified)	?	.	.	?	.	.
SMILES	DT40 TDP1 CPT	TGFb inhibitor	HT1080 IDH1KD tx	TDP1 cell noCPT	HT1080NT lethal	HepG2 tox
O=C(CSc1nc2c(oc3ccccc32)c(=O)n1Cc1ccco1)Nc1cccc(Cl)c1	?	.	/	20.6µM	/	.
CC(C)CN1CCC2(CC1)CCN(S(=O)(=O)c1ccccc1)CC2	?	/	/	23µM	/	/
Oc1ccc(-c2cn3c(n2)SCC3)cc1O	?	?	.	23µM	?	.
O=C(/C=C/[C@H]1O[C@@H](n2ccc(=O)[nH]c2=O)[C@H](O)[C@@H]1O)N[C@@H](Cc1ccccc1)C(=O)O	.	?	.	.	.	.
C[C@@H]1CN([C@H](C)CO)S(=O)(=O)c2ccc(-c3ccc(C#N)cc3)cc2O[C@H]1CN(C)C(=O)Nc1cc(F)ccc1F	6.5µM	.	.	2.3µM	?	.
Cc1ccccc1NC(=O)CSc1ncc2c(n1)-c1ccccc1N(C)S2(=O)=O	?	.	/	.	/	.
Cc1oc(-c2ccccc2Cl)nc1CS(=O)CC(=O)NCc1ccc(Cl)cc1 (stereo unspecified)	.	8.91µM	.	?	.	.
OCC1OC(n2cnc3c(=S)nc[nH]c32)CC1O (stereo unspecified)	.	.	?	.	.	.
CC(=O)Nc1cccc(-c2csc(C(O)c3ccc(F)cc3)n2)c1 (stereo unspecified)	?	.	.	.	.	.
O=C(N/N=C/c1cccc(O)c1)c1ccc(NC(=O)c2cccc([N+](=O)[O-])c2)cc1	?	.	.	18.4µM	.	.
CCCN(CCC)CCCNC(=S)Nc1ccc2nc(N3CCCC3)cc(C)c2c1	?	?	?	13µM	?	.
Cc1ccc(NC(=O)CN2CCN(C)CC2)cc1Br	.	.	.	.	.	.
CCOc1cc(CNCCc2ccccc2)ccc1OCC(=O)NC(C)(C)C	18.4µM	.	.	20.6µM	.	.
O=C(NNC(=O)c1ccccc1OCc1ccc(F)cc1)c1ccccc1O	6.5µM	?	?	5.2µM	.	.
CN(c1ccccc1)S(=O)(=O)c1cccc(NC(=O)c2ccncc2)c1	6.5µM	?	/	8.2µM	/	.
C(=C\c1ccco1)/c1nc2ccccc2[nH]1	?	.	.	23µM	.	.
CC(Sc1nc(C(F)(F)F)nc2ccccc12)C(=O)NC1CCCC1 (stereo unspecified)	.	.	.	?	.	.

Assay outcomes (PubChem)
